From PubChem BioAssay AID463173 (ICCB-Longwood Screening Facility, Harvard Medical School, 2010) come the findings set out here.

The structures appear in SMILES notation. Hit rate of the full screen: of about 52,000 compounds, about 4,300 (8.3%) were called active. For the sample, actives were picked, then their nearest neighbours and some compounds at random. A number with no mark means an inactive call. Rule as the data show it: active = survival mostly below about 52% (no sharp cut-off); inactive = mostly above about 56%.

The subject of the assay is DeltatarO mutant. Briefly: growth inhibition of S. aureus wild type versus tarO mutant, primary screen, teichoic acid synthesis inhibitors, RN4220, OD600 (AID 463173). The conditions noted are these: OD600, 18 h, stronger effect = lower value, screened at 18.75 µg/mL (by protocol).
Take `CN1CCN(CCC(=O)Nc2ccc(Cl)cc2)CC1`: the survival is 61%.

For the molecule `Cc1cccc(OCC(=O)Nc2ccc(NC(=O)c3ccco3)cc2)c1`, the survival was 83%.

For the molecule `N#C/C(=C/c1ccc(Cl)cc1Cl)c1nc2ccccc2c(=O)[nH]1`, the survival was 70%.

For `Cc1ccc(C)c(CN2C(=O)c3ccccc3S(=O)(=O)c3ccc(C(=O)N4CCN(c5ccccc5F)CC4)cc32)c1`, the survival was 79%.

Consider `CCc1ccc(NC(=O)c2cc(S(=O)(=O)N3CCCCCC3)ccc2F)cc1`, for which the survival is 99%.

As to `CCOc1ccc(CC(=O)Nc2c(C(=O)c3ccc(Cl)cc3)oc3ccccc23)cc1OCC`, the survival is 48%.

As to `CCOC(=O)c1cc2oc(C)cc2n1CCCN1C(=O)c2ccccc2C1=O`, the survival is 0% (active).

Take `O=C(COc1ccccc1)Nc1ccc(C(=O)OCc2cc(=O)n3nc(C4CC4)sc3n2)cc1`: the survival was 76%.

For the molecule `O=C(NCC1CCCO1)C12CC3CC(CC(C3)C1)C2` (stereo unspecified), the survival was 109%.

On to `Cc1ccc(NC(=O)Nc2cn(C)c(=O)c3ccccc23)c(Cl)c1`, for which the survival is 89%.

For `CCCN(C(=O)C1CC1)c1nnc(-c2ccc(Cl)cc2)s1`, the survival is 79%.

As to `Cc1cc(C)cc(NC(=O)CSc2nc3nccnc3c(=O)n2CCc2c[nH]c3ccccc23)c1`, the survival was 38% (active).

In the case of `CCCCC(=O)Nc1cc2nn(-c3ccc(OCC)cc3)nc2cc1C`, the survival was 70%.

`Cc1ccccc1NS(=O)(=O)c1ccc2[nH]cc(C(=O)NC(C)c3ccccc3)c(=O)c2c1` (stereo unspecified): the survival is 90%.

Take `Cc1ccc2c(Sc3ccc(Cl)cc3)c(C(=O)N3CCC(C)CC3)[nH]c2c1`: the survival is 69%.

On to `COCCCNC(=O)CCC(=O)NNc1nc2ccccc2c2nc(-c3ccccc3)nn12`, for which the survival was 100%.

Consider `Cc1cccc(-c2nc(CCNC(=O)c3ccco3)cs2)c1`, for which the survival is -5% (active).

Regarding `Cc1ccc(OCc2ccc(-c3nc(C#N)c(N4CCC(C)CC4)o3)o2)cc1`, the survival is 58%.

For `Cc1cc(C)n(-c2nc(C)c(C)c(=O)n2CC(=O)Nc2ccc(OC(F)(F)F)cc2)n1`, the survival was 90%.

As to `COc1ccc(Nc2cc(C)c3cc(NC(=O)COc4cccc(C)c4)ccc3n2)cc1`, the survival was 102%.

With `CCc1ccc(NC(=O)CSc2ccc(-c3sc(-c4ccccc4)nc3C)nn2)cc1`, the survival is 38%.

With `COc1ccc(CSC(=N)N)cc1Cl`, the survival is 97%.

Take `O=C(CCCn1c2ccccc2c(=O)c2ccccc21)Nc1ccc(F)cc1Cl`: the survival is 51%.

Turning to `COc1cccc(NC(=O)Cc2csc(COc3cccc(C)c3)n2)c1`, the survival was 72%.

For the molecule `Cc1ccc(S(=O)(=O)Nc2ccc(-c3ccc(N4CCCCCC4)nn3)cc2)c(C)c1`, the survival was 70%.

For the molecule `Cc1ccc2nc3c(c(Nc4ccc(C)c(C)c4)c2c1)CCC3`, the survival was 38% (active).

Consider `O=C(Nc1cccc(C(=O)OCc2cc(=O)n3nc(C4CC4)sc3n2)c1)c1cccc(Cl)c1`, for which the survival was 80%.

For `Cc1ccc(C2=NN(CC(=O)NCCN(CC(C)C)CC(C)C)C(=O)CC2)cc1`, the survival was 131%.

With `Cc1ccc(Cn2c3ccccc3c3cnn(CC(=O)N4CCCCCC4)c(=O)c32)cc1`, the survival is 19% (active).

In the case of `CC(=O)Nc1ccc(NC(=O)c2oc3ccc4c(c3c2C)C(=O)CC(C)(C)O4)cc1`, the survival is 75%.

With `Cn1c(=O)oc2cc(S(=O)(=O)CCC(=O)N3CCN(c4cccc(Cl)c4)CC3)ccc21`, the survival is 81%.

As for `COc1ccccc1C(=O)Nc1nnc(S(=O)(=O)N2CCCCCC2)s1`, the survival is 56% (active).

On to `Nc1c(-c2nc(-c3ccc(F)cc3)cs2)c2ccccn2c1C(=O)c1ccc2c(c1)OCO2`, for which the survival was 89%.

Turning to `Cc1cc(C)c2c(-n3cccc3)c(C(=O)NCCCN3CCCCC3C)sc2n1` (stereo unspecified), the survival is 93%.

Consider `Cc1ccc2cc3cc(C(=O)N4CCN(c5ccc(Cl)cc5)CC4)oc3nc2c1`, for which the survival was 85%.

Consider `COc1ccc(CNC(=O)CCc2c(C)nc3c(c2C)c(=O)n(C)c(=O)n3C)cc1`, for which the survival is 115%.

With `CN(C)CCNC(=O)c1ccc(-n2c(-c3ccccc3)cc3c2CCCC3)cc1`, the survival is 33% (active).

On to `Cc1ccc(OCCSc2nnc(-c3cccs3)o2)cc1Cl`, for which the survival is 45% (active).

As for `O=C(Cn1ncc2c(Cl)cccc21)NCc1cccc(Cl)c1`, the survival is 110%.

As for `CC(CNC(=O)Cn1ccc2cc(S(=O)(=O)N3CCCCCC3)ccc21)c1ccccc1` (stereo unspecified), the survival is 109%.

Regarding `COc1ccc(/C=C/C(=O)N2CCC(c3nc4ccccc4o3)CC2)cc1OC`, the survival is 86%.

On to `CC1=CC(C)(C)N(CC(=O)c2ccccc2)c2ccc(C)cc21`, for which the survival was 97%.

With `Cc1ccc(N2C(=O)CCSC23C(=O)N(Cc2ccc(F)cc2)c2ccccc23)cc1` (stereo unspecified), the survival was 90%.

In the case of `Cc1ccc(/C=C(\C#N)c2nc(-c3ccc(-c4ccccc4)cc3)cs2)cc1`, the survival is 57%.

Turning to `COc1ccc(CCNC(=O)C(=O)NCC(c2ccc3c(c2)OCO3)N2CCOCC2)cc1OC` (stereo unspecified), the survival was 69%.

In the case of `COc1ccc(Cn2c(SCC(=O)N3CCN(c4ccc(F)cc4)CC3)nc3ccccc32)cc1`, the survival is 47% (active).

On to `COc1cccc(-n2cc(C(=O)Nc3ccccc3C(N)=O)c3ccccc3c2=O)c1`, for which the survival is 67%.

Consider `CCOC(=O)c1cc2c(=O)n3ccccc3nc2n(CC(C)C)c1=NC(=O)c1c(-c2c(F)cccc2Cl)noc1C`, for which the survival was 165%.

Take `CCc1ccc(CN(Cc2ccco2)C(=O)COc2ccc(Cl)c(C)c2)cc1`: the survival was 38% (active).

As for `CCOC(=O)c1ccc(NC(=O)c2ccc3c(c2)c(C)c(C)n3Cc2ccc(F)cc2)cc1`, the survival was 91%.

On to `CC(=O)c1c(C)oc2ccc(NS(=O)(=O)c3ccc(C(C)C)cc3)cc12`, for which the survival is 78%.

Regarding `COc1ccc(N(Cc2cc3cccc(C)c3[nH]c2=O)C(=O)c2cccc(Cl)c2)cc1`, the survival is 67%.

As for `Cc1oc2ncn(CC(C)C)c(=O)c2c1C(=O)Nc1cc(F)ccc1F`, the survival was 65%.

Take `Cc1cccc(C)c1NC(=O)C(C)Sc1n[nH]c(-c2ccncc2)n1` (stereo unspecified): the survival is 76%.

`CCOc1ccccc1NC(=O)c1sc2nc3c(cc2c1N)CN(Cc1ccccc1)CC3`: the survival was 63%.

For `COc1ccccc1C(=O)Nc1nnc(S(=O)(=O)N2CCN(c3ccc(F)cc3)CC2)s1`, the survival is 50%.

As to `Cc1ccc(S(=O)(=O)Nc2ccc3c(c2)CCCN3C(=O)c2cccs2)cc1C`, the survival was 70%.

Regarding `CCC(C(=O)NC1CCCC1)N(C(=O)c1snc(C(N)=O)c1N)c1ccccc1` (stereo unspecified), the survival was 73%.

As to `COc1cccc(C(=O)Nc2ccccc2-c2nc3ccccc3s2)c1`, the survival was 33% (active).

With `O=c1cc(CSc2nnc(COc3ccccc3)o2)c2ccccc2[nH]1`, the survival is 107%.

In the case of `COc1ccc(-c2nc3n(n2)C(c2ccccc2F)C(C(=O)Nc2cccnc2)=C(C)N3)cc1OC` (stereo unspecified), the survival is 81%.
